The structures appear in SMILES notation. Out of some 290,000 compounds screened, about 1,000 (0.34%) were called active. Cut-off read from the data, not from the text of the source: active = percent response above about 24% (passing the limit was not always enough); inactive = the rest. What follows is part of a selection rich in actives, with near analogues and random picks from the rest.

The test relates to MEKK2 (MAP3K2) mutant PB1 domain binding to MEK5, human. Put plainly: MEK5 binding signal on mutant MEKK2 PB1, primary screen, biochemical, multiplex bead flow cytometry, Alexa488-MEK5 (AID 1530). The note with it: at 10 µM, stronger effect = higher value.
On to `COc1ccc(S(=O)(=O)/N=C2\C=C(NS(=O)(=O)c3ccccc3)C(=O)c3ccccc32)cc1`, for which the percent response was -2% (inactive).

`CN(C)CCCNC(=O)c1cc(C(=O)Cc2ccc(Cl)cc2)c[nH]1`: the percent response is 27% (active).

In the case of `Cc1ccc(N(CC(=O)NC2CCCCC2)C(=O)CCCC(=O)Nc2ccccn2)c(C)c1`, the percent response is 1% (inactive).

On to `C#CCOCCOCCOCCNc1nc(N2CCN(C(=O)C(Cc3ccc(O)cc3)n3cc(C(N)CC(C)C)nn3)CC2)nc(N2CCN(C(=O)C(Cc3ccc(O)cc3)n3cc(C(N)C(C)CC)nn3)CC2)n1` (centres undefined), for which the percent response was 32% (active).

With `CCOC(=O)N1CCN(Cc2nnc(-c3ccccc3Cl)o2)CC1`, the percent response is 8% (inactive).

Turning to `Cc1ccc(C)c(OCCC(=O)OCC(=O)N2CCN(c3ccccc3)CC2)c1`, the percent response was -5% (inactive).

As for `Cc1ccc(NC(=S)N(CCN2CCCCC2)Cc2ccco2)cc1C`, the percent response was -3% (inactive).

As for `O=C(Cn1ncc2c3ccccc3n(Cc3ccccc3)c2c1=O)NCCCN1CCOCC1`, the percent response was 4% (inactive).

For the compound `CCN1CCN(CCNC(=O)c2ccc(/C=C3/Sc4ccccc4N(Cc4cccc(C)c4)C3=O)cc2)CC1`, the percent response is 59% (active).

Turning to `CC(=O)c1ccc(S(=O)(=O)N2CCC3(CC2)OCCO3)cc1`, the percent response is -1% (inactive).

For `C/C(=N\NC(=O)c1ccoc1C)c1ccccc1O`, the percent response is 3% (inactive).

Regarding `OCC1(CCOc2ccccc2)CCN(Cc2cn[nH]c2-c2ccccc2)CC1`, the percent response is -4% (inactive).

For `Cc1ccc(C(=O)c2coc3ccc(O)c(CN(C)C)c23)cc1`, the percent response was 11% (inactive).

Consider `O=C(NCCc1ccc(Cl)cc1)C1CC(=O)N(C2CCCCC2)C1` (centres undefined), for which the percent response is -5% (inactive).

Regarding `O=C(CP(=O)(c1ccccc1)c1ccccc1)N1CCOCC1`, the percent response was -5% (inactive).

On to `CCCNC(=O)c1ccc(Cl)c(Cl)c1`, for which the percent response was -1% (inactive).

Consider `C#CCOCCOCCOCCNc1nc(N2CCN(C(=O)C([C@@H](C)CC)n3cc(C(N)COC(=O)C(F)(F)F)nn3)CC2)nc(N2CCN(C(=O)[C@H](CCCCN)n3cc(C(N)CC(C)C)nn3)CC2)n1` (some centres undefined), for which the percent response was 53% (active).

Take `O=C(NCCCn1ccnc1)Nc1ccc(Cl)cc1Cl`: the percent response was -1% (inactive).

Turning to `Cc1ccc(NC(=O)C/C(N)=N/O)cc1Cl`, the percent response is 1% (inactive).

In the case of `CCCNC(=O)COc1coc(CN2CCN(Cc3ccccc3)CC2)cc1=O`, the percent response was 10% (inactive).

As for `CCn1c(=N)n(CC(=O)c2cccc(OC)c2)c2ccccc21`, the percent response is -9% (inactive).

As to `C/C(=N\NC(=O)c1ccc(NS(=O)(=O)c2cccs2)cc1)c1ccc2ccccc2c1`, the percent response was -4% (inactive).

For `CCOc1ccc(NC(=O)CCCCCN2C(=O)[C@@H]3Cc4ccccc4CN3C2=O)cc1`, the percent response was 0% (inactive).

For the compound `COc1cc2c(cc1OC)C(C)N(S(=O)(=O)c1cnc(Cl)c(Cl)c1)CC2` (centres undefined), the percent response is 10% (inactive).

Regarding `O=C(/C=C/Nc1ccccc1)c1cnc(-c2ccccc2)s1`, the percent response was 26% (active).

On to `O=C(CC1NCCNC1=O)Nc1cc(Cl)cc(Cl)c1` (centres undefined), for which the percent response was 2% (inactive).

Regarding `Clc1ccc2nc(CSc3ccccc3)cn2c1`, the percent response was 2% (inactive).

In the case of `CCOC(=O)C1(CCOc2ccccc2)CCN(Cc2cc(OC)c(O)cc2Cl)CC1`, the percent response was 9% (inactive).

Regarding `CN1CCN(c2ccc(S(=O)(=O)N3CCCCC3)cc2NC(=O)Cc2ccccc2F)CC1`, the percent response is 0% (inactive).

On to `C#CCOCCOCCOCCNc1nc(N2CCN(C(=O)[C@H](Cc3ccc(O)cc3)n3cc(C(N)CC(C)C)nn3)CC2)nc(N2CCN(C(=O)[C@H](CCC(=O)O)n3cc(C(N)[C@H](C)CC)nn3)CC2)n1` (some centres undefined), for which the percent response is 5% (inactive).

`C#CCOCCOCCOCCNc1nc(N2CCN(C(=O)[C@H](C(C)C)n3cc(CCO)nn3)CC2)nc(N2CCN(C(=O)[C@H](C(C)C)n3cc(CCO)nn3)CC2)n1`: the percent response was 2% (inactive).

Consider `O=C(Nc1cccnc1)c1cc(Cl)ccc1Cl`, for which the percent response is 28% (active).

Turning to `Cc1ccc2c(C)c(C(=O)N3CCN(c4ccncc4)CC3)oc2c1C`, the percent response is 30% (active).

For the compound `Cc1ccc2nc(-c3ccc(NC(=O)c4cccnc4)cc3)oc2c1`, the percent response was 0% (inactive).

Turning to `CN1CCN(CCCNC(=O)c2ccc(/C=C3\Oc4ccccc4N(Cc4ccc(Cl)cc4)C3=O)cc2)CC1`, the percent response is 48% (active).

As for `Cc1cc(NC(=O)c2cnn3cccnc23)n(-c2ccccc2)n1`, the percent response is 5% (inactive).

As for `CN(C)CCCN(C(=O)COc1ccccc1)c1nc2c(Cl)cccc2s1`, the percent response was 87% (active).

As for `CC1CCCCN1C(=O)Cn1c(=O)oc2cc(S(=O)(=O)N3CCCCC3)ccc21` (centres undefined), the percent response is 2% (inactive).

Consider `CCn1cc(CN2CCC(C(=O)Nc3cccc(-c4cccc(Cl)c4)c3)CC2)cn1`, for which the percent response is 21% (inactive).

In the case of `COc1ccc(CCN2C(=O)C(C)=C(C)C2=O)cc1OC`, the percent response is 1% (inactive).

Turning to `Cc1ccc(NC(=O)CSCC(=O)N2CCOCC2)cc1`, the percent response is 3% (inactive).

Regarding `Cc1c(CN2CCC(CO)(CCOc3ccccc3)CC2)[nH]c2ccc(Cl)cc12`, the percent response was 69% (active).

In the case of `c1ccc(Nc2nc(N3CCOCC3)c3ccccc3n2)cc1`, the percent response is 38% (active).

Take `O=C(NNS(=O)(=O)c1ccc([N+](=O)[O-])cc1)C1CCCCC1`: the percent response is 7% (inactive).

Regarding `COc1cccc(NC(=O)NCc2ccc(F)cc2)c1`, the percent response was -5% (inactive).

As to `COc1ccc(CCNC(=O)CSc2nnc3ccc(-c4ccncc4)nn23)cc1`, the percent response is 146% (active).

`COC(=O)c1ccc(CNC(=O)C2CCC(=O)N(Cc3cccc(F)c3)C2)cc1` (centres undefined): the percent response is 4% (inactive).

For the compound `COCCNC(=O)/C(C#N)=C/c1nc(N(C)C)n(-c2ccc(F)cc2)c1Cl`, the percent response is 63% (active).

`COC(=O)Cn1c(=NC(=O)CSCC(=O)Nc2cc(C)on2)sc2ccccc21`: the percent response was 8% (inactive).

As to `Nc1ccc2nn(-c3ccc(Cl)cc3)nc2c1`, the percent response was -4% (inactive).

Consider `CCOC(=O)C1=C(CN2CCc3ccccc32)NC(=O)NC1c1cc(C)ccc1C` (centres undefined), for which the percent response was 5% (inactive).

On to `CCOc1ccc(Br)cc1CSC(=N)N`, for which the percent response is -1% (inactive).

For `OCCNc1nc(Nc2ccc(Cl)c(Cl)c2)nc2ccccc12`, the percent response was 31% (active).

`CN(C)CCCNC(=S)N1CCC(c2nc3ccccc3[nH]2)CC1`: the percent response is 4% (inactive).

Regarding `Cn1c(=NC(=O)CSCC(=O)N2CCOCC2)sc2ccccc21`, the percent response is 25% (active).

For `CN(C)CCCN(C(=O)c1ccc(S(=O)(=O)N2CCCc3ccccc32)cc1)c1nc2ccc(F)cc2s1`, the percent response was 65% (active).

With `CCOc1ccccc1NC(=O)Cn1ncc2ccc([N+](=O)[O-])cc21`, the percent response is 3% (inactive).

As to `Cc1ccc2c(C)c(C(=O)N(C)Cc3ccncn3)oc2c1C`, the percent response is 0% (inactive).

For the compound `C#CCOCCOCCOCCNc1nc(N2CCN(C(=O)[C@H](CCCCN)n3cc([C@@H](N)C(C)CC)nn3)CC2)nc(N2CCN(C(=O)[C@H](Cc3ccc(O)cc3)n3cc([C@@H](N)C(C)CC)nn3)CC2)n1` (some centres undefined), the percent response was 56% (active).

Turning to `CNC(C)C#Cc1ccc2sc3cc(OC)c(OC)cc3c(=O)c2c1` (centres undefined), the percent response was 13% (inactive).

Regarding `Cc1ccc(S(=O)(=O)NCCCn2ccnc2)cc1C(=O)NC(C)C`, the percent response is 12% (inactive).

As for `O=C1N[C@@H](Cc2ccccc2)C(=O)N2[C@@H]3N(S(=O)(=O)c4ccc(F)cc4)c4ccccc4[C@]3(Br)C[C@@H]12`, the percent response is 2% (inactive).

Take `O=C(OCc1cc2ccccc2[nH]c1=O)c1cccnc1`: the percent response is 8% (inactive).

Turning to `Cc1c(C(=O)N2CCN(c3ccc(F)cc3)CC2)oc2c1C(=O)CCC2`, the percent response is 0% (inactive).

Take `Nc1nonc1-n1nnc(C(=O)N/N=C/c2cc(Br)ccc2O)c1CSC1=NCCS1`: the percent response is 8% (inactive).

Turning to `COc1cc(C2/C(=C(\O)c3ccc4c(c3)CC(C)O4)C(=O)C(=O)N2c2nnc(C)s2)cc(OC)c1OC` (centres undefined), the percent response is 1% (inactive).

Take `O=C(CCCN1C(=O)/C(=C/c2ccco2)SC1=S)Nc1ccccc1`: the percent response was 0% (inactive).

On to `Cc1cccc(S(=O)(=O)N2CN(CC3CCCO3)c3nc4ccccc4nc32)c1` (centres undefined), for which the percent response was 1% (inactive).

As for `CC(=O)Nc1cccc(NC(=O)CSc2nccn2Cc2ccc(F)cc2)c1`, the percent response was -1% (inactive).

In the case of `O=C(OCc1cc(Cl)ccc1OC(F)F)c1cccnc1`, the percent response was 152% (active).

For the compound `O=C(Nc1cccc(-c2cccc(Cl)c2)c1)C1CCN(C2CCC2)CC1`, the percent response is 14% (inactive).

As for `C#CCOCCOCCOCCNc1nc(N2CCN(C(=O)C([C@@H](C)CC)n3cc(C(N)COC(=O)C(F)(F)F)nn3)CC2)nc(N2CCN(C(=O)[C@H](Cc3ccc(O)cc3)n3cc(C(N)[C@H](C)CC)nn3)CC2)n1` (some centres undefined), the percent response is 9% (inactive).

On to `COc1ccc(-n2nc(C(=O)NCC(=O)N3CCCCCC3)c3ccccc3c2=O)cc1Cl`, for which the percent response is 6% (inactive).

As to `O=C1N[C@H](Cc2ccccc2)C(=O)N[C@H]1Cc1cn(S(=O)(=O)c2ccccc2)c2ccccc12`, the percent response was 2% (inactive).

As to `COc1cc(CNCc2ccc(OC)c3ccccc23)cc(OC)c1OC`, the percent response was 6% (inactive).

On to `COc1ccc(OC)c(NC(=O)C2CCCN2S(=O)(=O)c2cccc3nsnc23)c1` (centres undefined), for which the percent response was 2% (inactive).

Turning to `O=C(CSc1ccc(-c2ccc(Br)cc2)nn1)NCC1CCCO1` (centres undefined), the percent response was 6% (inactive).

As for `Cc1c(CCOC(=O)CC23CC4CC(CC(C)(C4)C2)C3)sc[n+]1Cc1ccc([N+](=O)[O-])cc1`, the percent response was 54% (active).

Regarding `CN(C)c1nc(Nc2ccc(Cl)c(Cl)c2)nc(N(C)C)n1`, the percent response was 0% (inactive).

For `Cc1ccc([N+](=O)[O-])c(OCCCNCC(C)O)c1` (centres undefined), the percent response is 7% (inactive).

Take `Cc1ccc(S(=O)(=O)c2c[nH]c3ccc(C)cc3c2=O)cc1`: the percent response was 3% (inactive).

`Cn1c(=NC(=O)c2cnccn2)sc2ccccc21`: the percent response was 10% (inactive).

With `Cc1nc(-c2ccccc2)sc1C1(C)CC(c2cccnc2)=NO1` (centres undefined), the percent response was -3% (inactive).

Consider `Cc1ccc(NC(=O)COc2ccc(-n3ccnc3)cc2)cc1Cl`, for which the percent response was 27% (active).

The record behind these values is PubChem BioAssay AID1530 (NMMLSC, 2009).
